Assay results: the OligoGym collection

biological target: GLIS2; assay: pooled miR-30 sensor sort-seq; sequence = guide strand; settings: shRNA
Further: reference of the scale not given here.

Sequence | sensor-assay potency score (higher = more potent)
TGGATGAGCATCTTGTACCTGG | -0.352
TTGGAATAGCGCTTGTTGCAGC | -0.438
TAGAAAGGCACTTAGAACCTGT | 0.24
TATTGTTATAGTCATTAGCTTA | -0.656
TTCTCGTTGGTGTGTGTGCGGA | -0.632
ATCGTTGACATGGTCCACCAGG | -0.948
TAGTCATTAGCTTATCTCTTTT | -1.29
TAAAACTCTATGCTAACAGCAA | -0.574
ATAGTCATTAGCTTATCTCTTT | -0.353
TTTCACAGAAGAGTTTCCGTTC | 0.4
TTTTTTTAAAACTCTATGCTAA | -0.424
TTTATAAACTTCCTCTCCCATG | -1.13

biological target: GLP1R; assay: as above; settings: shRNA

Sequence | sensor-assay potency score (higher = more potent)
TTGCAGAACAAGTCTGTGGCAG | 0.187
TTATATCCTATTATTTTCCTTG | -0.237
TTCCTTGCACATCACATGCCTC | -0.533
TTGATGTCTGTCTTGCACATGA | -0.0737
TAGTTCATGTTGGAGTTCCTGG | -0.642
TATCCTATTATTTTCCTTGCAC | 0.182
TTCAGGTGGATGTAGTTCCTGG | -0.141
ATGAGCAGAAACACCAGGCGGC | -0.579
TTTTGCAGCCACGAACTCCTTG | 0.187
TTGGAGTTCCTGGTCCAGCAGC | -1.12
TTTGATGTCTGTCTTGCACATG | -0.835
TTGATGAAGACGGACAATGCTC | -0.64

biological target: GLRA3; assay: as above; settings: shRNA

Sequence | sensor-assay potency score (higher = more potent)
TAGCTTTGACATATGAAACTTT | -0.212
TAACATATAAACACATTGGCAG | -0.00869
TATTCTTTCTCTTTCGTCGAAA | -0.712
TTATTCTTTCTCTTTCGTCGAA | 0.181
TAGGCTGTGAAGCTGAATCGGC | -0.0399
TATACATGTTTGTACATCCATG | -1.26
TGACTTTGCATAGCTAACCAAA | -1.29
TTGCTTGTAGACATGGTCCCAT | 0.533
TAGCATTGAATTACAAATCAAG | -1.08
TTCGAGATCTTGCACTGTCTGT | -0.307
TTGCATGTGACATTAACTGGAG | -0.491
TTCTTCTTTCAACAGAAACTGG | -0.833

biological target: GNAQ; assay: as above; settings: shRNA

Sequence | sensor-assay potency score (higher = more potent)
TTGTGCATGAGCCTTATTGTGC | -1.26
TTGTATGGGATCTTGAGTGTGT | 0.798
TACTCTTGCCACTCTCTCCTGT | 0.305
TCGAACTCTAAGCACATCTTGT | -0.759
